ALDH1A1 inh: ALDH1A1 (human) enzyme inhibition. Potency, µM (top dose mostly 75.3 µM), for inactives: at the highest dose activity, negative = inhibition, hits mostly inhibitors. P00352. Purified ALDH1A1, NADH fluorescence, propionaldehyde substrate. actives 7.3% (n = 220,000); active = well fitted inhibition curve with a large enough effect, not every such curve was filed as active; inconclusive = small, poorly fitted or top-dose-only effect, or another doubt; inactive = no such curve, though single readings can be large or run the other way;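 also: potency is read from the fitted curve at half-maximal effect; plate controls were no enzyme wells and a reference inhibitor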
Target sequence (P00352 whole entry, looked up): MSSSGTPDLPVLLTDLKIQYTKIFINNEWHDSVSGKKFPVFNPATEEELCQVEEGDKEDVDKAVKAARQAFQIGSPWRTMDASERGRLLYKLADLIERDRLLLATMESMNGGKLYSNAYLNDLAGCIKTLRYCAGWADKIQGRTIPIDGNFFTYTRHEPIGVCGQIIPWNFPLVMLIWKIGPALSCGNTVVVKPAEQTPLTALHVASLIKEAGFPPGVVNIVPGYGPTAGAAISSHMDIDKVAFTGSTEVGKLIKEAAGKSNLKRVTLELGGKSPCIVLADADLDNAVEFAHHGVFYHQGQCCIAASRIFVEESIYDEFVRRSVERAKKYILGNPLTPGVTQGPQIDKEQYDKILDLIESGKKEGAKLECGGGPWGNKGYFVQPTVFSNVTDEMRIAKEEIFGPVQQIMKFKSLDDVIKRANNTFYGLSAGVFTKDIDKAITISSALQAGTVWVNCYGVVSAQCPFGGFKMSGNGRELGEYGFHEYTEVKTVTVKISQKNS
HttQ103 aggreg: reduces HttQ103-GFP aggregates in PC12 cells; PC12 HttQ103-GFP aggregates, Acumen cytometry, 40 h; AID 1688; Potency, µM (doses to about 46.1 µM), for the others: top-dose activity change, negative = inhibition, usual class: inhibitors; actives 1.1% (n = 220,000); also: potency is read from the fitted curve at half-maximal effect; % is scaled to controls: 0 for no effect and ±100 for the full control effect; nearly all actives have a fitted effect of over 60% in size
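Read-out: GFP aggregate count by laser scanning cytometer (488 nm excitation, 500-530 nm emission, 1–25 µm objects >6 SD above background). Cells: PC12, inducible HTTex1-Q103-GFP, 100 nM tebufenozide; compounds titrated.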
HTT cytoprotect: cytoprotection in Huntington HTT-Q103 PC12 cell model | actives 0.14% (n = 230,000) | Potency, µM (doses to about 56.4 µM), for the others: cytoprotection (ATP increase), hits mostly activators | PC12 HTT-Q103 induced, cytoprotection, ATP luminescence, 40 h | AID 1471; also: potency is read from the fitted curve at half-maximal effect; % of control where 0% means no effect; nearly all actives have a fitted effect of over 45% in size
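ATP quantification (ATPlite) reports survival of PC12 cells in which tebufenozide, 100 nM final, switches on Htt exon 1 with 103 glutamines linked to GFP; compounds are titrated.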
CBFb RUNX1 block: blocks binding between human CBF-beta and RUNX1; 230,000 tested, under 10 active; AlphaScreen CBFb-His/RUNX1-biotin binding, biochemical; Q01196+Q13951; Potency, µM (series often up to 59.8 µM), without a hit: at the highest dose activity, negative = inhibition, actives largely listed as inhibitors; also: % of control where 0% means no effect
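Room-temperature protein-protein interaction test with 30 nM each of His-tagged CBF-beta and biotinylated RUNX1, 15 min with compound, then 90 min with nickel plus streptavidin beads. Signal read in AlphaScreen mode.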
PNC assembly inh: inhibitors of perinucleolar compartment assembly; PC3M PTB-GFP, PNC prevalence imaging, 16 h; stronger effect = lower value; activity change (PNC), negative = inhibition, % at 10 µM; actives 3.1% (n = 140,000); AID 2417;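 active = readout at or below -70, meaning at least 70% loss of cells showing the perinucleolar compartment, a nuclear body marking cancer cells; inconclusive = readout between -30 and a set limit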;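 also: plate controls were DMSO wells for no effect and camptothecin positive control wells for full effect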
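PC3M cells stably expressing PTB-GFP, 750–1000 cells/well, treated 16 h at 37 °C with compound (23 nl of library stock), in duplicate. After paraformaldehyde fixation and Hoechst stain, imaged at 20x; PNC prevalence scored by image analysis.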
HPGD inh: inhibitors of human 15-hydroxyprostaglandin dehydrogenase (HPGD); P15428; purified HPGD, NADH fluorescence kinetic, PGE2 substrate; Potency, µM, inactives show at the highest dose activity change, negative = inhibition, actives largely listed as inhibitors; actives 4.3% (n = 150,000); active = well fitted inhibition curve with a large enough effect, not every such curve was filed as active; inconclusive = small, poorly fitted or top-dose-only effect, or another doubt; inactive = no such curve, though single readings can be large or run the other way; also: potency is read from the fitted curve at half-maximal effect; % is scaled to controls: 0 for no effect and ±100 for the full control effect
Target sequence (P15428 whole entry, looked up): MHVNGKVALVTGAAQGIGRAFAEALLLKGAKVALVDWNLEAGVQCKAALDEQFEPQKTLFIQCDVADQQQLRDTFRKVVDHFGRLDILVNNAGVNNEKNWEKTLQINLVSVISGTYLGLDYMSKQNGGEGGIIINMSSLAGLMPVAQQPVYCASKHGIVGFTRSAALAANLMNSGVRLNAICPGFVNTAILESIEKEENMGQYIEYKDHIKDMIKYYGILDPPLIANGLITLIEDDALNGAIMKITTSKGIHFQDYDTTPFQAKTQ
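20 nM HPGD preincubated 15 min at room temperature with compound in 50 mM Tris-HCl pH 8, 0.01% Tween 20. Started with 1 mM NAD+ and 30 uM prostaglandin E2; NADH fluorescence (360/450 nm) read 5 times over 30-s intervals, last minus first.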
Active calls of the source: *; i = inactive; ? = inconclusive; / = no result given; [ ] = dose if it differs, or a comment. A selection: hits, their analogues and other compounds. The true share with any hit is near 11%. Unless noted, calls follow the shape of the dose curve; as a rule, active = well fitted curve in the direction sought with a large enough effect; inconclusive = small, poorly fitted or top-dose-only effect, or another doubt; inactive = no such curve, though single readings can be large; an effect the other way counts as inactive or inconclusive.

SMILES	ALDH1A1 inh	HttQ103 aggreg	HTT cytoprotect	CBFb RUNX1 block	PNC assembly inh	HPGD inh
Cc1nnc(SCC(=O)Nc2c(C)n(C)n(-c3ccccc3)c2=O)n1Cc1ccccc1	6%	16%	-31%	10%	/	/
CCOC(=O)C1CCCN(C(=O)c2cc3nc(-c4cccc(OC)c4)cc(C(F)(F)F)n3n2)C1 (centres undefined)	?	11%	-11%	18%	-80*	16µM*
CCCCCOc1ccc(/C=c2\sc3nc(=O)c(-c4ccccc4)nn3c2=O)cc1OC	11µM*	-2%	2%[10 µM]	-13%	20	-16%
Cc1ccc(NC(=O)CCS(=O)(=O)c2cccc3nonc23)cc1	?	1%	-54%	4%	/	/
Cn1nnnc1SCC(=O)c1ccc2c(c1)OCCO2	?	1%[9.22 µM]	1%[10 µM]	-3%	/	/
Cc1cc(C)cc(-c2nnc(SCC(=O)NCc3cccs3)o2)c1	-1%	5%	-8%[10 µM]	0%	?	-5%
O=C(Nc1c(C(=O)N2CCOCC2)cnn1-c1ccccc1Cl)c1ccco1	8%	23%	36%	5%	59	-2%
Cc1ccc2c(c1)Sc1ccccc1CC2=O	18µM*	?	-3%	1%	35	25µM*
Cc1noc(C)c1-c1ccc2ncnc(NC(C)c3ccccc3)c2c1 (centres undefined)	/	/	/	-5%	/	/
Cc1cccc2cc(CN(CCCN3CCOCC3)Cc3nnnn3C(C)(C)C)c(=O)[nH]c12	25µM*	-9%	10%	1%	38	-5%
COc1ccc(Br)cc1/C=N/NC(=O)CN1CCN(Cc2ccccc2)CC1	?	-1%[9.22 µM]	20%[10 µM]	8%	/	/
O=C(CN(Cc1ccccc1)C1=NCCS1)c1ccccc1	-10%	10%	-8%[10 µM]	2%	36	2%
CCCCCCCCCCCCC/C=C\[C@@H](O)[C@H](CO)NC(C)=O	-1%	/	-1%	14%[21.7 µM]	/	-9%
O=C(Nc1nncs1)c1c(F)c(F)c(F)c(F)c1F	18µM*	-13%	0%	-6%	?	22µM*
COc1ccc(N2CCN(C(=O)CSc3nnc4n3C(C)(C)Cc3ccccc3-4)CC2)cc1	22µM*	?	-17%[1.9 µM]	3%	-80*	-14%
COC(=O)C1C(=O)c2c([nH]c(C(=O)OC3CCCC3)c2C)CC1C (centres undefined)	?	-29%	-59%	-1%	23	-20%
CN(C)/C=C(/C(=O)c1ccc(Cl)cc1)n1cncn1	-1%	15%	-11%[10 µM]	-9%	/	/
CC(=O)C1=C(C)NC(SCC(=O)c2ccccc2)=C(C#N)C1CC(C)C (centres undefined)	7.1µM*	1.6µM*	-15%[0.074 µM]	7%	6	32µM*
O=C(/C=C/c1cnc2ccccc2n1)NC12CC3CC(CC(C3)C1)C2	?	-5%	-6%[10 µM]	-7%	-17	-13%
O=C(CSC1=NCCN1)Nc1ccccc1	5%[13.5 µM]	/	-8%[10 µM]	/	/	-6%
CCOC(=O)C1=C(NC(=S)NC(=O)c2ccccc2)c2ccccc2CC1(C)CC (centres undefined)	13µM*	-14%	15%[10 µM]	-19%	?	-5%
COC(=O)C/C=C/[C@@H](C)[C@@H](/C=N/O[C@H](C)c1cn([C@@H]2COC[C@H]2O)nn1)NS(=O)(=O)c1ccc(C)cc1	-7%	-21%	/	4%	107	-5%
COc1ccc(CNC(=S)NC(C)CCc2ccccc2)cc1 (centres undefined)	6.3µM*	0%[9.22 µM]	12%[10 µM]	14%	/	/
COC(=O)C/C=C/[C@@H](C)[C@@H](/C=N/O[C@@H](C)c1cn([C@H](CO)Cc2ccccc2)nn1)NS(=O)(=O)c1ccc(C)cc1	18µM*	7%	/	1%	-20	-2%
CCCCCCCC/C=C\CCCCCCCCCCCC(=O)O	/	/	/	-20%	/	/
SMILES	ALDH1A1 inh	HttQ103 aggreg	HTT cytoprotect	CBFb RUNX1 block	PNC assembly inh	HPGD inh
COc1ccc(-c2[nH]c(-c3ccc(Cl)cc3)nc2SCC(=O)Nc2nccs2)cc1	24%	-2%	/	0%[2.36 µM]	2	-27%
Cc1cc(C)n(CC(=O)c2ccc(Cl)cc2)n1	3%	-11%	-29%	-15%	/	/
COC(=O)[C@@]1(Cc2ccc(F)cc2)[C@H]2c3cc(C(=O)N4CCCC4)n(Cc4c(CO)[nH]cc(C)c4=O)c3C[C@H]2CN1C(=O)c1ccccc1	-6%	/	-16%	-5%	/	-12%
CC(NC(=O)NNC(N)=S)(C(F)(F)F)C(F)(F)F	/	-3%[9.22 µM]	0%[10 µM]	11%	/	/
CCCOc1cccc(C(=O)NC(=S)Nc2cccc(C(F)(F)F)c2)c1	18µM*	19%	-3%	5%	?	-18%
Cc1ccc(CC(=O)NCC(C)C)cc1	-5%	9%	2%	1%	?	18µM*
Cc1nc2c(OCc3ccccc3)cccn2c1CC#N	12%	/	8%	15%	/	-19%
Cn1cc(C=O)c2cc(F)ccc21	2.2µM*	-9%[9.22 µM]	8%[10 µM]	8%	/	/
S=C(NCCc1ccccc1)Nc1ccc(Br)cc1	1%	-30%	16%[10 µM]	7%	?	-11%
O=C(CSc1nnnn1-c1ccccc1)N1CCCc2ccccc21	7.9µM*	-5%	-17%	1%	-5	-7%
COc1cccc2cc(/C(C)=N/Nc3nc(-c4cc(C)ccc4C)cs3)c(=O)oc12	?	30%	30%[10 µM]	-2%	8	32µM*
Cc1nn(-c2ccccc2)c(N2CCCC2)c1/C=N/NC(=S)Nc1ccccc1F	?	?	7%[10 µM]	-11%	-86*	?
COC(=O)[C@H](Cc1ccccc1)NC(=O)[C@@H](C)CO	?	/	-34%[10 µM]	4%[13.1 µM]	/	/
CCN(CC)S(=O)(=O)c1ccc(Cl)c(C(=O)NCc2ccccc2Cl)c1	7.9µM*	-29%	1%	0%	-12	-6%
COC(=O)[C@@H]1O[C@@H](c2c(OC)c(OC)c(C)c(OC)c2OC)[C@H](C)[C@@H](O)[C@@H]1C	0%[13.5 µM]	/	-3%[10 µM]	9%[13.1 µM]	/	/
Cc1ccc(-n2c(C)cc(C=C3C(=O)CC(C)(C)CC3=O)c2C)cc1	0.89µM*	-1%	/	2%	10	?
O=C(O)/C=C\c1ccc(Cn2ccnc2)cc1	-8%[20.9 µM]	8%[20.6 µM]	-8%[40.3 µM]	1%[21.7 µM]	/	-7%
Nc1ccccc1SCc1ccccc1	3%	-8%	-10%	3%	/	/
CCOC(=O)c1c(NC(=O)Cc2cccs2)sc(C(=O)N2CCCCC2)c1C	2.5µM*	-15%	-3%	3%	22	7.1µM*
CC(Cn1cnc2ccccc21)C(=O)O (centres undefined)	13%	5%	?	-12%	-100*	-9%
CCOC(=O)C1(CC)NC(c2ccco2)C2C(=O)N(c3ccc(C)cc3)C(=O)C21 (centres undefined)	14µM*	?	-14%[10 µM]	2%	-11	-13%

Assay outcomes from PubChem.
